Autofluor counter: counter-screen for toxin protease inhibitors: compound fluorescence | fluorescence intensity (test concentration not listed) | AID 624483 | actives 3.1% (n = 360,000) | compound autofluorescence counterscreen, microsphere flow cytometry; hits give high values; in the data active = fluorescence intensity above about 16000; inconclusive = no clear call, values can overlap the other calls
MazF activator: MazEF (E. coli) toxin RNase activation. P0AE70. FAM/BHQ RNA-DNA oligo cleavage fluorescence, 5 h. activation, % at 20 µM. actives 0.32% (n = 350,000). AID 504720; in the data active = activation above about 50%
Target sequence (P0AE70 whole entry, looked up): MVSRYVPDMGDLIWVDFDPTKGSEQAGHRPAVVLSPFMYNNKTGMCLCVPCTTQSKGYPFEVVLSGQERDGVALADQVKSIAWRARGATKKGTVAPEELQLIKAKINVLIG
BoNT-F LC inh: BoNT F light chain protease inhibition | Multiplex microsphere protease cleavage assay, flow cytometry | inhibition, % at 10 µM | actives 0.22% (n = 360,000); in the data active = inhibition above about 35%, passing the limit was not always enough; inconclusive = no clear call, values can overlap the other calls
Anthrax LF inh2: blocks Bacillus anthracis lethal factor protease; P15917; inhibition, % at 10 µM; actives 0.12% (n = 360,000); AID 588501; multiplex microsphere protease cleavage assay, LF
BoNT A protease: BoNT A light chain protease inhibition. multiplex microsphere protease substrate cleavage, flow cytometry. inhibition, % at 10 µM. actives 0.17% (n = 360,000)
Large screens that a line does not name were inactive. Hits are enriched below; roughly 3.6% of the tested compounds scored in any of these assays. Rule as the data show it, unless noted: active = inhibition above about 30%; inconclusive = no clear call, values can overlap the other calls; inactive = below that.

Cc1ccc(NC(=O)c2ncn(CCCN3CCN(Cc4cccc5ccccc45)CC3)n2)cc1C	none
Cc1cccn2cc(-c3ccc(S(=O)(=O)N4CCCCC4)cc3)nc12	none
C[C@@H]1CN([C@@H](C)CO)C(=O)CCCn2nncc2CO[C@H]1CN(C)S(=O)(=O)c1ccc(-c2ccccc2)cc1	none
N#Cc1c(N)nc(SCC(=O)NC2CCCCC2)c(C#N)c1-c1ccc(Cl)cc1	Autofluor counter 16126
COc1ccc2nc(NC(=O)CSc3nnc4n3C(C)(C)Cc3ccccc3-4)sc2c1	Autofluor counter 16715
CCCSc1nc2c(c(=O)[nH]c(=O)n2C)n1Cc1ccc(C)cc1	Autofluor counter 21791
COc1cc(NC(=O)Cc2nn(C)c(=O)c3ccccc23)cc(OC)c1OC	Autofluor counter 17080, BoNT A protease inconclusive
CCCc1nc2nc(C)c(NS(=O)(=O)c3ccc([N+](=O)[O-])cc3)c(=O)n2[nH]1	none
CC(/C=N/n1c(-c2cccnc2)n[nH]c1=S)=C\c1ccccc1	Autofluor counter 16837
CCOC(=O)N1CCN(C(=O)COc2ccc(S(=O)(=O)NCc3ccccc3)cc2)CC1	Autofluor counter 17159
CCCCC[C@@H]1C=C(C(=O)O)[C@H](c2ccc(Cl)c(Cl)c2)N1S(=O)(=O)c1ccc(C)cc1	none
CC(C)C(C(=O)NCC1CCCO1)N(C(=O)CNS(=O)(=O)c1ccc(F)cc1)C1CCCCC1 (centres undefined)	none
CN(CC(=O)Nc1ccccc1Cl)CC(=O)c1c(N)n(Cc2ccccc2)c(=O)n(C)c1=O	MazF activator 66.5 (no result: Autofluor counter, BoNT-F LC inh, Anthrax LF inh2, BoNT A protease)
CCCn1c(CCNC(=O)c2cccs2)nc2ccccc21	none
Cc1c(C=O)c2ccccn2c1C(=O)c1ccccc1	none
CCOc1cccc2cc(C(=O)Nc3ccccc3-c3ccccc3)c(=O)oc12	none
CCc1ccccc1N(CC(=O)NC(C)c1ccccc1)S(C)(=O)=O (centres undefined)	BoNT-F LC inh inconclusive
COc1ccc(CNC(=O)c2noc3c2CCCC3)cc1	none
COc1ccc(Nc2nc(NN)nc(Nc3ccc(OC)cc3)n2)cc1	none
CCOc1cccc(CN2CCCC(N3CCc4cc(OC)c(OC)cc4C3)C2)c1O (centres undefined)	BoNT-F LC inh inconclusive
CC(N=Cc1cccc(O)c1O)c1ccccc1 (centres undefined)	Autofluor counter 22938
O=C(O)c1ccc(Cl)c(S(=O)(=O)Nc2ccccc2C(=O)Nc2ccc(Cl)cc2)c1	none
O=C(Nc1nnc(-c2ccncc2)s1)C1CCCO1 (centres undefined)	Autofluor counter 16579
Cn1cccc1-c1nc2ccc(NC(=O)c3ccc([N+](=O)[O-])cc3)cc2[nH]1	Autofluor counter 19889
CC(C)(C)c1cc(C(=S)N2CCN(CCO)CC2)cc(C(C)(C)C)c1O	Autofluor counter 23211
Cc1ccc2nc(NC(=O)CSCC(=O)Nc3cc(C)on3)sc2c1	none (no result: Autofluor counter, BoNT-F LC inh, Anthrax LF inh2, BoNT A protease)
O=c1c2ccccc2ncn1CCCOc1ccccc1[N+](=O)[O-]	Autofluor counter 20774
O=c1[nH]c(N/N=C/c2ccc(O)cc2)nc2ccccc12	MazF activator 51
COc1ccc(-c2c(S(=O)(=O)c3ccccc3)cnn2-c2ccccc2)cc1	Autofluor counter 21873
CCCC(=O)N1CCC1(C)C(=O)Nc1ccc2c(c1)CCN2C(C)=O (centres undefined)	none (no result: MazF activator)
COC(=O)C1CCN(C(=O)C2CCN(C(=O)[C@@H](NS(=O)(=O)c3ccc(C)cc3)C(C)C)CC2)CC1	none
O=C1N/C(=N\N=C\c2ccc3ncccc3c2)SC1Cc1ccc(SC(F)F)cc1 (centres undefined)	Autofluor counter 20635, BoNT A protease inconclusive
CCOCCCN1C(=O)CN(C2CCCCC2)C(=O)C1c1ccc(OC)c(OC)c1 (centres undefined)	none
CCCCNC(=O)c1sc2nc(C)cc(COC)c2c1-n1cccc1	Autofluor counter 16799
Cc1nc2ccc(Cl)cc2c(-c2ccccc2F)c1CC(=O)O	none
CCCCN1C(=O)C(CC(=O)NCc2cccc3ccccc23)CC(C(=O)N(C)C)=C1C (centres undefined)	none
FC(F)(F)c1cccc(CN2CCCCCC2)c1	Autofluor counter 24319
COc1ccc(NC(=O)C(=O)NCC2CCCN2S(=O)(=O)c2cc(C)ccc2C)cc1 (centres undefined)	none
Cc1ccc(Cn2ccc(NC(=O)c3cc(-c4ccc(Br)cc4)on3)n2)cc1	Autofluor counter 16876
CCN1/C(=C/C=C/C=C/C=C/c2sc3ccccc3[n+]2CC)Sc2ccccc21	none
O=C(c1cc(-c2cccnc2)nc2ccc(Cl)cc12)N1CCC2(CC1)OCCO2	none
O=C(Nc1ccccc1)N1CCSc2cc(Cl)ccc21	Autofluor counter 20918
O=C(NCc1ccco1)c1ccc2c(c1)N(Cc1ccccc1)C(=O)CS2	Autofluor counter 25027
COc1ccc(-c2nc(CS(=O)(=O)CC(=O)NCc3ccc(F)cc3)c(C)o2)cc1	none
CC(C)(C)NC(=O)CN(C(=O)CS(=O)CC(=O)Nc1ccc(F)cc1)c1ccc(F)c(Cl)c1 (centres undefined)	Autofluor counter 20160
CC(=O)Nc1cccc(NC(=O)CS(=O)(=O)c2cn(CC(=O)N(C(C)C)C(C)C)c3ccccc23)c1	none
COc1ccc(N(Cc2cc3cccc(C)c3[nH]c2=O)S(C)(=O)=O)cc1	Autofluor counter 24150
CCOC(=O)N1CCN(C(=O)CCNS(=O)(=O)c2ccccc2)CC1	none
COc1cc(CNn2cnnc2)ccc1OCC(=O)NC1CCCCC1	Autofluor counter 24056
CCCCNC(=O)c1ccc(CS(=O)(=O)Cc2ccccc2F)o1	none
CC1CCN(CCCNC(=O)c2coc3nc4ccccc4nc23)CC1	none
Cc1ccc(C(=O)O)cc1-c1ccc(/C=C2/NC(=O)N(c3ccccc3)C2=O)o1	Autofluor counter 23411
CCCCNC(=O)NC12CC3CC(CC(C3)C1)C2	none
C=CCNC(=O)NC(=O)CN1C(=O)NC(c2ccccc2)(c2ccccc2)C1=O	none
Cc1cc(C(=O)CSc2nc3ccccc3n2CCC#N)c(C)n1Cc1cccs1	none
COc1ccc(S(=O)(=O)N2CCOCC2)cc1NC(=O)c1ccc(OC(F)F)cc1	none (no result: Autofluor counter, BoNT-F LC inh, Anthrax LF inh2, BoNT A protease)
Cc1nn(C)c(C)c1S(=O)(=O)NC1CCCC1	none
CCC(=O)Nc1ccc(C(=O)N/N=C/c2ccccc2[N+](=O)[O-])cc1	Autofluor counter 23894
CCN(CC)S(=O)(=O)c1ccc2nc(SC)sc2c1	Autofluor counter 18930
CCNC(=O)CSc1nnc(-c2cccc(S(=O)(=O)N(CC)CC)c2)n1CCc1ccccc1	Autofluor counter 20492
COc1ccc(C)cc1NCc1cccc(OC)c1OC	Autofluor counter 22091
CCCCn1c(N)c(Sc2ccc(Cl)cc2)c(=O)[nH]c1=O	Autofluor counter 19647
Cc1ccc(CN2C(=O)CCC2(C)c2nnnn2Cc2ccccc2)cc1 (centres undefined)	none (no result: MazF activator)
C/C=C/c1ccc(OCCCCN2C(=O)NC(C)(C)C2=O)c(OC)c1	none
Cc1ccc(CCNC(=O)c2coc3nc4ccccc4nc23)cc1	MazF activator 90
CCn1c(COc2ccc(C)cc2)nnc1SCc1nc2ccccc2[nH]1	Autofluor counter 19776
O=C(COC(=O)CSc1ccc(Cl)cc1)NCCc1ccccc1	none (no result: Autofluor counter, BoNT-F LC inh, Anthrax LF inh2, BoNT A protease)
O=C(NCC1CCCO1)C1CC(c2ccccc2Cl)=NO1 (centres undefined)	Autofluor counter 21967
Cc1c(F)cccc1NS(=O)(=O)c1ccc(N2CCCC2=O)cc1	none
O=C(O)c1cccnc1SC1CC(=O)N(CCc2ccccc2)C1=O (centres undefined)	Autofluor counter 24601

Compound activity deposited in PubChem by several laboratories.
